# Measurements as given in PubChem BioAssay.
# Target: Carbonic anhydrase 2 (Homo sapiens) (UniProt P00918)
# Assay: compounds binding carbonic anhydrase 2 – biochemical, small-molecule microarray, Alexa647-labelled CAII, profiling panel (AID 1122)
# Conditions: CAII-A647 binding fluorescence, higher = more signal
row,Structure (SMILES),composite z-score
1,COC(=O)[C@@]1(Cc2ccc(OC)cc2)[C@H]2c3cc(C(=O)N(C)C)n(Cc4cccc5ccccc45)c3C[C@H]2CN1C(=O)c1ccccc1,0.753
2,C#CCN(Cc1ccccc1Br)C(/C=C/c1ccccc1)CO (stereo unspecified),-0.22
3,COCCOC(=O)N1C(=O)[C@@]2(c3cc(C#CCCO)ccc31)[C@H](C(=O)Nc1nc3ccccc3s1)[C@H]1C(=O)O[C@H](c3ccccc3)[C@H](c3ccccc3)N1[C@@H]2c1ccc(OCCO)cc1,0.295
4,CCOC(=O)C[C@H]1[C@H](OC(=O)c2ccc(C(=O)c3ccccc3)cc2)[C@@H](NC(=O)c2ccc(-c3ccccc3)cc2)c2cc(OCCCO)ccc2N1C(=O)c1ccccc1,0.0733
5,COc1ccc([Si](C)(C)[C@@H]2[C@@H](CC(=O)N3Cc4ccccc4C[C@H]3CO)O[C@]3(C(=O)N(C)c4c(Br)cc(C)cc43)[C@H]2C)cc1,0.574
6,O=C1OCCC=C[C@H]2OC34C=CCN(CCN5CCOCC5)C(=O)[C@H]3N(CCCCCCO)C(=O)[C@@H]4C12 (stereo partly specified),0.844

# System: not listed separately
# Assay: COS7 lysate on small-molecule microarray, probe aHis, 635 nm (AID 1123);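 further: z-score combines 667nm fluorescence intensity with signal-to-noise per printed compound spot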
# Conditions: COS7 cell lysate, fluorescence, higher = more signal
row,Structure (SMILES),composite z-score
1,COc1ccc(C(=O)Nc2ccc(CN3C(=O)[C@@]4(O[C@@H](CC(=O)N5CCC[C@H]5CO)[C@H]([Si](C)(C)c5ccc(OC)cc5)[C@H]4C)c4ccccc43)cc2)cc1,1.78
2,CN1C(=O)C2C=CC(C(O)C3=C[C@H]4C[C@@H](C3)C4(C)C)N(Nc3ccccc3)C2C1=O (stereo partly specified),1.75
3,CS(=O)(=O)CCOC(=O)C1=CC(CCCO)=CC(c2ccc(CN3CCCC3)cc2)N(Cc2cc3c(cc2Br)OCO3)C=C1C(=O)OCCS(C)(=O)=O (stereo unspecified),1.78
4,COC(=O)[C@@]1(Cc2ccc(OC)cc2)[C@H]2c3cc(C(=O)N4CCCC4)n(Cc4ccccc4)c3C[C@H]2CN1C(=O)c1ccccc1,3.09
5,C[N+](C)(C)CCCCNC(=O)[C@H]1C[C@H]2C(=O)N[C@@H](Cc3ccccc3)C(=O)N2[C@H]1c1ccc(O)cc1,0.396
6,C[C@]1(C(=O)NC2CC2)c2ccccc2C(=O)N(Cc2cc(C(F)(F)F)cc(C(F)(F)F)c2)[C@H]1c1ccc(CO)cc1,1.28
7,CCCC#C[Si](O[C@H](CC)c1cn([C@H](CO)Cc2ccccc2)nn1)(C(C)C)C(C)C,0.516
8,CC(=O)N1Cc2ccccc2C[C@@]2(COC(c3ccc(OCCCO)cc3)=N2)C1=O,2.38
9,CC(C)(C)OC(=O)CC[C@@]1(C(=O)NCCN2CCOCC2)N=C(c2ccc(OCCCO)cc2)O[C@@H]1c1ccccc1N=[N+]=[N-],1.81
10,CN1C(=O)C2C=CC(C(O)c3ccccc3)N(Nc3ccccc3)C2C1=O (stereo unspecified),2.45
11,CC(=O)n1cc(C(O)C2C=CC3C(=O)N(C)C(=O)C3N2Nc2ccccc2)c2ccccc21 (stereo unspecified),1.84
12,C=C(COC)/C(=C/C[C@H](OC(=O)c1ccncc1)c1ccc(OCCO)cc1)c1cnc2ccccc2c1,1.46
13,COc1ccc(C#Cc2ccc3c(c2)[C@]2(C(=O)N3)[C@H](c3ccccc3OCCO)N3[C@H](c4ccccc4)[C@H](c4ccccc4)OC(=O)[C@H]3[C@@H]2C(=O)O)cc1,2.27
14,C=CC[C@]1(C(=O)N2CCCCC2)N=C(c2ccc(OCCCO)cc2)O[C@H]1c1ccccc1,2.04
15,COCCOC(=O)N1C(=O)[C@@]2(c3cc(C#Cc4ccc(OC)cc4)ccc31)[C@H](C(N)=O)[C@H]1C(=O)O[C@H](c3ccccc3)[C@H](c3ccccc3)N1[C@@H]2c1ccccc1OCCO,2.54
16,O=C1OCCC/C=C\[C@H]2OC34C=CCN(Cn5nnc6ccccc65)C(=O)[C@H]3N(CCO)C(=O)[C@@H]4C12 (stereo partly specified),0.207
17,C=CCN1C(=O)[C@@]2(O[C@@H](CCO)[C@H]([Si](C)(C)c3ccc(OC)cc3)[C@H]2C)c2cc(NC(=O)c3ccc(OC)cc3)ccc21,0.244
18,COc1ccc(C(O)C2C=CC3C(=O)N(c4ccccc4)C(=O)C3N2Nc2ccccc2F)cc1OCc1ccccc1 (stereo unspecified),2.04

row,Structure (SMILES),composite z-score
1,CCCCCN1CC=CC23O[C@@H]4/C=C\CCCOC(=O)C4[C@H]2C(=O)N(CCCO)[C@@H]3C1=O (stereo partly specified),1.82
2,CN(C)C(=O)[C@@]1(Cc2ccccc2)N=C(c2ccc(OCCCO)cc2)O[C@H]1c1ccccc1N=[N+]=[N-],2.88
3,O=C1OCC=C[C@H]2OC34C=CCN(CCN5CCOCC5)C(=O)[C@H]3N(CCCO)C(=O)[C@@H]4[C@@H]12 (stereo partly specified),0.357
4,CN(C)C(=O)[C@]1(Cc2ccccc2N=[N+]=[N-])N=C(c2ccc(OCCCO)cc2)O[C@@H]1c1ccccc1,2.22
5,COc1ccc(C(=O)Nc2ccc(CN3C(=O)[C@@]4(O[C@@H](CCO)[C@H]([Si](C)(C)c5ccc(OC)cc5)[C@H]4C)c4ccccc43)cc2)cc1,0.81
6,CCOC(=O)C[C@H]1[C@H](OC(=O)Cc2ccc3c(c2)OCO3)[C@@H](NC(=O)c2ccc3ccccc3c2)c2cc(OCCCO)ccc2N1C(=O)c1ccccc1,1.04
7,COc1ccc(C(=O)O[C@H]2CC[C@]3(C)C4=C(CCC3C2(C)C)[C@]2(C)CC[C@H]([C@H](C)CCCC(C)C)[C@@]2(C)CC4)cc1 (stereo partly specified),0.688
8,CN1C(=O)[C@]2(Cc3ccccc3)N=C(c3ccc(OCCCO)cc3)O[C@@H]2c2ccccc21,2.51
9,COc1ccc(CCNC(=O)[C@@]2(C)c3ccccc3C(=O)N(Cc3cc(F)cc(C(F)(F)F)c3)[C@H]2c2ccc(CO)cc2)cc1,1.71
10,COc1ccc(C(O)C2C=CC3C(=O)NC(=O)C3N2Nc2ccccn2)cc1 (stereo unspecified),1.39
11,CN(C)CCCC[C@@H]1NC(=O)[C@H]2C[C@@H](C(=O)NCCCCCNC(=O)CS)[C@@H](c3cccc(OCCO)c3)N2C1=O,1.67
12,COC(=O)[C@@]1(Cc2ccc(OC)cc2)[C@H]2c3cc(C(=O)N(C)C)n(Cc4cccc5ccccc45)c3C[C@H]2CN1C(=O)c1ccccc1,3.03
13,C#CCN(Cc1ccccc1Br)C(/C=C/c1ccccc1)CO (stereo unspecified),-0.163
14,COCCOC(=O)N1C(=O)[C@@]2(c3cc(C#CCCO)ccc31)[C@H](C(=O)Nc1nc3ccccc3s1)[C@H]1C(=O)O[C@H](c3ccccc3)[C@H](c3ccccc3)N1[C@@H]2c1ccc(OCCO)cc1,0.793
15,CCOC(=O)C[C@H]1[C@H](OC(=O)c2ccc(C(=O)c3ccccc3)cc2)[C@@H](NC(=O)c2ccc(-c3ccccc3)cc2)c2cc(OCCCO)ccc2N1C(=O)c1ccccc1,1.31
16,COc1ccc([Si](C)(C)[C@@H]2[C@@H](CC(=O)N3Cc4ccccc4C[C@H]3CO)O[C@]3(C(=O)N(C)c4c(Br)cc(C)cc43)[C@H]2C)cc1,0.498
17,O=C1OCCC=C[C@H]2OC34C=CCN(CCN5CCOCC5)C(=O)[C@H]3N(CCCCCCO)C(=O)[C@@H]4C12 (stereo partly specified),0.1
